Measurements from PubChem BioAssay.
Activity calls are given as the source filed them.

Experiments:
[1] = A549 cell viability effects, profiling panel, calcein-AM fluorescence, 48 h, basal (AID 1162); conditions: higher = more signal
[2] = adipocyte viability effects, profiling panel, cell-based, 3T3-L1 adipocytes, calcein-AM fluorescence, 48 h, basal (AID 1163); conditions: 3T3-L1 adipocytes viability, higher = more signal
[3] = HepG2 cell viability effects, profiling panel, calcein-AM fluorescence, 48 h, basal (AID 1164); conditions: higher = more signal
[4] = MM1S cell viability effects, profiling panel, calcein-AM fluorescence, 48 h, basal (AID 1165); conditions: higher = more signal;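 further: viability of MM1S multiple myeloma cells under basal unstimulated conditions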
[5] = basal RPMI8226 viability, no added stimulus, profiling panel, cell-based, calcein-AM fluorescence, 48 h, PK04 Diversity Set (AID 1166); conditions: RPMI8226 myeloma viability, higher = more signal;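 further: cells grown under basal conditions without added stimulus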
[6] = basal HepG2 mitochondrial membrane potential changes, profiling panel, cell-based, JC-1 fluorescence, 24 h, 100 nL compound (AID 1167); conditions: higher = more signal
[7] = basal 3T3-L1 adipocyte mitochondrial potential changes, profiling panel, cell-based, JC-1 fluorescence, 3T3-L1 adipocytes, 24 h, 100 nL compound (AID 1168); conditions: JC-1 mitochondrial fluorescence, higher = more signal, called active from +8 up or from −8 down
[8] = basal RPMI8226 mitochondrial membrane potential changes, profiling panel, cell-based, JC-1 fluorescence, 24 h, 100 nL compound (AID 1169); conditions: RPMI8226 myeloma, JC-1 mitochondrial potential fluorescence, higher = more signal
[9] = basal MM1S mitochondrial membrane potential changes, profiling panel, cell-based, JC-1 fluorescence, 24 h, 100 nL compound (AID 1170); conditions: higher = more signal
[10] = A549 lung cancer cell viability effects, profiling panel, resazurin fluorescence, 24 h, PK04 Diversity Set (AID 1171); conditions: higher = more signal, called active from +8 up or from −8 down
Further: test concentration not given here.

Structure (SMILES) | z-score [1] | z-score [2] | z-score [3] | z-score [4] | z-score [5] | z-score [6] | z-score [7] | z-score [8] | z-score [9] | z-score [10]
[N-]=[N+]=Nc1ccccc1[C@H]1OC(c2ccc(OCCCO)cc2)=N[C@@]1(CCS(=O)(=O)c1ccccc1)C(=O)NCC(O)CO (stereo not given in full) | -0.0714 | 0.638 | 0.0911 | -0.826 | 0.395 | -1.16 | -0.22 (inactive) | 0.311 | -0.0714 | 0.859 (inactive)
CC(C)CNC(=O)[C@@]1(Cc2ccccc2I)c2ccccc2C(=O)N(C2CCCCC2)[C@H]1c1ccc(CO)cc1 | -0.175 | -0.316 | -0.762 | -1.45 | -2.39 | -0.396 | -0.485 (inactive) | -0.594 | -0.213 | 0.623 (inactive)
O=C1NC(=O)C2C1C=CC(C(O)c1cccs1)N2Nc1ccc(Cl)cc1Cl (stereo not given) | -0.599 | -0.191 | -0.165 | -1.71 | -0.884 | -2.1 | 0.0583 (inactive) | 0.236 | -0.219 | -0.523 (inactive)
CCCC#C[Si](O[C@H](CC)c1cn(Cc2cccc(Cl)c2)nn1)(C(C)C)C(C)C | 1.19 | -1.07 | 1.58 | -1.07 | -0.223 | -0.742 | -0.228 (inactive) | -0.112 | -0.916 | 0.158 (inactive)
O=C1C2C=CC(C(O)c3cccc4ccccc34)N(Nc3ccccc3F)C2C(=O)N1c1ccccc1 (stereo not given) | -1.05 | -1.47 | -0.231 | 0.121 | -0.345 | -1.86 | -0.794 (inactive) | 0.355 | -1.68 | -0.232 (inactive)
COc1ccc([Si](C)(C)[C@H]2[C@H](CC(=O)N3Cc4ccccc4C[C@H]3CO)O[C@@]3(C(=O)N(Cc4cccc(N5CCC5=O)c4)c4ccccc43)[C@@H]2C)cc1 | 0.0575 | 0.441 | -0.616 | -2.68 | -3 | 0.419 | 0.465 (inactive) | -1.02 | -1.23 | -0.919 (inactive)
C=C[C@H](OC)[C@@H](OC(=O)Nc1ccc(OC)cc1)c1ccc(O)c(F)c1 | -0.766 | -0.501 | -0.322 | -2.06 | -2.88 | -2.39 | 0.313 (inactive) | -0.538 | -0.933 | -0.596 (inactive)
CC(C)NC(=O)[C@@]1(c2ccc([N+](=O)[O-])cc2)CC(=O)N(C2CCCCC2)[C@@H]1c1ccc(CO)cc1I | 1.92 | 1 | 0.243 | -2.24 | -2.58 | 1.29 | 0.484 (inactive) | -0.169 | 0.521 | 0.465 (inactive)
C=C(COC)C(=O)CC[C@@H](OC(C)=O)c1ccc(CO)o1 | -0.97 | 0.186 | 0.473 | -0.0988 | -0.355 | -0.799 | 0.195 (inactive) | -0.548 | -0.066 | 0.188 (inactive)
C=C(/C(=C/C[C@H](OC(C)=O)c1ccccc1OCCO)c1cnc2ccccc2c1)C(C)C | 0.689 | -0.665 | 0.218 | -3.32 | -2.23 | 0.469 | -1.34 (inactive) | 0.251 | -0.685 | -0.0361 (inactive)
COC(=O)[C@H](Cc1ccccc1)N1CC2=C[C@@H](C3CC3)n3c(=O)n(C)c(=O)n3[C@H]2[C@@H]1[C@@H](O)Cc1ccccc1 | 1.97 | -0.375 | 0.888 | 0.378 | -0.473 | 1.49 | -1.06 (inactive) | 0.223 | -0.804 | 0.138 (inactive)
C#C[C@H](O[Si](C#Cc1ccc(Oc2ccccc2)cc1)(C(C)C)C(C)C)c1ccccc1 | -2.21 | -1.19 | -1.48 | -3.02 | -4.16 | -3.3 | -0.805 (inactive) | -0.836 | -1.34 | -1.3 (inactive)
COC(=O)[C@@]1(Cc2ccc(F)cc2)[C@H]2c3cc(C(=O)N(C)C)n(Cc4ccc(Cl)c(C(F)(F)F)c4)c3C[C@H]2CN1C(=O)c1ccccc1 | -1.16 | -0.207 | -1.04 | -2.26 | -4.06 | 1.96 | -1.47 (inactive) | -0.854 | -1.54 | -1.27 (inactive)
Cc1ccc(S[C@]2(C(=O)NCCCN(C)C)CC(=O)N(Cc3ccccc3C(F)(F)F)[C@@H]2c2ccc(CO)cc2)cc1 | 0.397 | -0.22 | 0.41 | 0.306 | 0.595 | 1.47 | 0.0218 (inactive) | 0.139 | 0.427 | -0.515 (inactive)
O=C(c1ccccc1)N1C(=O)[C@]2(COC(c3ccc(OCCCO)cc3)=N2)Cc2ccccc21 | -0.525 | 0.6 | -0.92 | -1.72 | -3.77 | -1.23 | -0.03 (inactive) | -1.26 | -1.49 | -0.272 (inactive)
